{"source": "ChEMBL document CHEMBL3988442", "about": "“University of Dundee, Small-Polar-MMV Screening Library” (2021)", "note": "Hit rate of the full screen: of about 48,000 compounds, about 13,000 (27%) showed an effect of 50% or more. The list shows a part of the results.", "data": [{"system": "Wolbachia pipientis", "assay": "Anti-Wolbachia Cell-Based Screen", "format": "functional", "design": "scale not given: in the data most compounds retested in dose-response had high values", "details": "5 µM", "units": {"Percent Effect": "%"}, "values": [{"compound": "Cc1nc(CNC(=O)Nc2ccc3c(ccn3CCN(C)C)c2)no1", "Percent Effect": -28.14}, {"compound": "Cc1ccc(NC2COC3(CCN(Cc4ccn(C)n4)CC3)C2)nn1.O=C(O)C(F)(F)F", "note": "(centres undefined)", "Percent Effect": -6.198}, {"compound": "CCS(=O)(=O)N1C[C@H]2CN(CC3CC3)C(=O)[C@H]2C1", "Percent Effect": 114.7}, {"compound": "Cc1nnc(NC(=O)NCc2ccc(N3CCOCC3)nc2)s1", "Percent Effect": 89.19}, {"compound": "CCc1ccc(C(=O)Nc2ccc(CC3CC(=O)NC3=O)cc2)cc1", "note": "(centres undefined)", "Percent Effect": -15.63}, {"compound": "CN(C)C1CCCN(C(=O)NCCNC(=O)C2CCCCC2)C1", "note": "(centres undefined)", "Percent Effect": 2.915}, {"compound": "CN(Cc1cccnc1)C[C@@H]1OC[C@H]2CN(Cc3ccoc3)CC[C@H]21.O=C(O)C(F)(F)F.O=C(O)C(F)(F)F.O=C(O)C(F)(F)F", "Percent Effect": 6.292}, {"compound": "COc1ccc(C2CCCN2c2nnc(C)s2)c(OC)c1", "note": "(centres undefined)", "Percent Effect": 6.611}, {"compound": "COC[C@@H]1CCC[C@@]12CN(C(=O)N1CCCC1)CCO2", "Percent Effect": 87.5}, {"compound": "COc1cc(F)c(C(=O)NCc2ccon2)c(F)c1", "Percent Effect": -19.7}, {"compound": "CC(C)NC(=O)N1CCC2(CC1)NC(=O)[C@H]1CN(C(=O)N(C)C)C[C@H]12", "Percent Effect": -13.82}, {"compound": "COC(=O)c1ccc(N2CCN(C(=O)CC(F)(F)F)C(C)C2)cc1", "note": "(centres undefined)", "Percent Effect": -6.136}, {"compound": "CN(C)c1nc(N)nc(CN2CCCC2c2cccs2)n1", "note": "(centres undefined)", "Percent Effect": 99.23}, {"compound": "Cc1[nH]ccc1C(=O)NC1CCC(N2C(=O)CCC2=O)CC1", "note": "(centres undefined)", "Percent Effect": -10.09}, {"compound": "CN1C(=O)C(c2ccccc2)CC12CCN(CCO)CC2.O=C(O)C(F)(F)F", "note": "(centres undefined)", "Percent Effect": 95.45}, {"compound": "O=C1CC[C@@H]2[C@@H](CCN2S(=O)(=O)C2CC2)N1CC1CC1", "Percent Effect": 105.6}, {"compound": "CN(C)[C@@H]1CO[C@H](CNC(=O)C2CCCC2)[C@H]1O", "Percent Effect": -8.236}, {"compound": "COc1ccccc1[C@@H]1CN(Cc2cc(C(C)(C)C)[nH]n2)C[C@H]1C(=O)O", "Percent Effect": -3.476}, {"compound": "COc1cccc2c1OCCCN(Cc1ccc(C(N)=O)c(=O)[nH]1)C2", "Percent Effect": -4.223}, {"compound": "Cc1ccc(CN2CC[C@@H]3[C@@H](CO[C@H]3CN3CCN(C)CC3)C2)cc1.O=C(O)C(F)(F)F.O=C(O)C(F)(F)F.O=C(O)C(F)(F)F", "Percent Effect": 118.8}, {"compound": "CC(C)N(C)S(=O)(=O)N(C)Cc1cnn(Cc2ccccc2)c1", "Percent Effect": -14.36}, {"compound": "CC(=O)Nc1ccc(Cl)c(C(=O)N(C)C(C)c2ccncn2)c1", "note": "(centres undefined)", "Percent Effect": 19.4}, {"compound": "Cc1cccc(-c2ncc(CNC(C)CO)cn2)c1", "note": "(centres undefined)", "Percent Effect": -5.698}, {"compound": "O=C(Cc1ccc(Br)s1)NCC(=O)Nc1cn[nH]c1", "Percent Effect": -7.073}, {"compound": "CCN1C[C@@H]2CN(C(=O)C3CC=CC3)C[C@@H]2C1=O", "Percent Effect": 14.39}, {"compound": "CCC[C@H]1CN(Cc2ccc(N(C)C)nc2)C[C@@H]1NC(=O)CO", "Percent Effect": -10.52}, {"compound": "COC(=O)N1CCc2ccccc2C1C(=O)NCC(F)(F)F", "note": "(centres undefined)", "Percent Effect": 5.157}, {"compound": "c1cc(-c2cnccn2)cc(-c2ccn(CCN3CCCC3)n2)c1", "Percent Effect": 1.985}, {"compound": "O=C(NC1CC1)[C@@H]1CCO[C@@H]2CCN(CC3CCC3)C[C@H]21.O=C(O)C(F)(F)F", "Percent Effect": -19.72}, {"compound": "CS(=O)(=O)c1cncnc1C1CCCNC1.Cl", "note": "(centres undefined)", "Percent Effect": 112}, {"compound": "O=C(c1c[nH]c(=O)c(Cl)c1)N1CCc2ccccc2C1", "Percent Effect": 10.27}, {"compound": "CCN1CCc2cc(C(=O)N(C)C)c(NCC3CC3)nc2CC1", "Percent Effect": 103.3}, {"compound": "CN1[C@@H](C(=O)NCC2CC2)C[C@H]2CN(Cc3ccsc3)C[C@H]21.O=C(O)C(F)(F)F.O=C(O)C(F)(F)F", "Percent Effect": 106.3}, {"compound": "O=C(NCC1CC1)C1=NOC2(CCN(Cc3ccc4c(c3)OCO4)C2)C1", "note": "(centres undefined)", "Percent Effect": -22.77}, {"compound": "CC1CCN(S(=O)(=O)N2CCc3sccc3C2)CC1", "Percent Effect": 3.018}, {"compound": "Cc1nccn1C1CCCN(C(=O)c2ccc(N(C)C)nc2)C1", "note": "(centres undefined)", "Percent Effect": -2.779}, {"compound": "COC(=O)Cn1cccc(S(=O)(=O)N2CCC(C)CC2)c1=O", "Percent Effect": 3.954}, {"compound": "COc1ccccc1OCCCc1cc(C)nc(N)n1", "Percent Effect": -105.6}, {"compound": "C[C@H]1CN(CC2CCOCC2)C[C@@]12CCN(Cc1cccnc1)C2=O.O=C(O)C(F)(F)F.O=C(O)C(F)(F)F", "Percent Effect": 107.6}, {"compound": "Cc1cc(C)n(CC2CCCCN2C(=O)c2cnn(C)c2)n1", "note": "(centres undefined)", "Percent Effect": -4.108}, {"compound": "O=C1[C@H]2CN(S(=O)(=O)C3CC3)C[C@H]2CN1CC1CC1", "Percent Effect": 100.8}, {"compound": "O=C(CC1CC1)N1CC[C@H]2OCC[C@@]2(COc2ncccc2F)C1.O=C(O)C(F)(F)F", "Percent Effect": 5.049}, {"compound": "COCCN1C[C@H]2CN(Cc3cccc(OC(F)(F)F)c3)CCN2C1=O", "Percent Effect": -4.744}, {"compound": "CCN1C[C@H]2C3(CCN(C(=O)NC(C)C)CC3)CC[C@@]2(C(=O)NC)C1.O=C(O)C(F)(F)F", "Percent Effect": -18.02}, {"compound": "O=S(=O)(c1ccccc1)N1CCN(Cc2ccc(F)cc2Br)CC1", "Percent Effect": 23.46}, {"compound": "CCS(=O)(=O)N1CC[C@]2(C[C@@H](OCC3CC3)CO2)C1", "Percent Effect": -6.112}, {"compound": "Cn1ccc(CN2CCCC23CCN(Cc2nccn2C)CC3)n1.O=C(O)C(F)(F)F.O=C(O)C(F)(F)F", "Percent Effect": 97.85}, {"compound": "Cc1cnccc1CN1CC[C@@](C)(O)[C@H](Oc2cccc(F)c2)C1", "Percent Effect": 113.3}, {"compound": "Cc1ncnc2c1CCN(Cc1ccc3c(c1)OCO3)CC2.O=C(O)C(F)(F)F", "Percent Effect": -11}, {"compound": "CC(C)(C)SCCN1CC(=O)N2CC[C@@H](O)C[C@H]2C1=O", "Percent Effect": 105.3}, {"compound": "CC(=O)c1cc(CN2CCCC2c2nc3ccc(C)cc3[nH]2)cs1", "note": "(centres undefined)", "Percent Effect": -31.75}, {"compound": "COc1ccc2c(c1)OC1(CCN(Cc3cccc(C)c3)CC1)CC2=O", "Percent Effect": 101.2}, {"compound": "Cc1cc(C)c(S(=O)(=O)Nc2ccccc2CC(F)(F)F)cc1C(=O)O", "Percent Effect": 3.88}, {"compound": "Cc1ccc(C(=O)N2CCSCC2)cc1NC(=O)Cn1cncn1", "Percent Effect": -1.948}, {"compound": "CN1N=C(C(=O)N2CCN(c3ncccn3)CC2)CCC1=O", "Percent Effect": 16.67}, {"compound": "OCCCNC1CCc2cc3c(cc21)OCCO3", "note": "(centres undefined)", "Percent Effect": 0.5317}, {"compound": "Cc1cc(C)c(C(=O)NC2CCN(c3ncccc3C#N)CC2)c(=O)[nH]1", "Percent Effect": 4.704}, {"compound": "O=S(=O)(C1CC1)N1CCO[C@H]2[C@H](OCC3CC3)CC[C@@H]21", "Percent Effect": 103.2}, {"compound": "CCN(Cc1cnc(-c2ccccn2)nc1)C1CCS(=O)(=O)C1", "note": "(centres undefined)", "Percent Effect": -5.567}, {"compound": "Cn1ccc2c(C(=O)NCC3(C(N)=O)CCOCC3)cccc21", "Percent Effect": -19.6}, {"compound": "O=C(O)C(F)(F)F.O=C1CC[C@]2(CC[C@@H](NC3CCOC3)CC2)N1Cc1ccccc1", "note": "(some centres undefined)", "Percent Effect": -11.81}, {"compound": "CC(C)(C)C(=O)N1C[C@@H](F)[C@@H](OCc2nc3ccccc3o2)C1", "Percent Effect": -2.26}, {"compound": "CCC(Nc1nnnn1-c1ccccc1)C(=O)Nc1ccccc1C", "note": "(centres undefined)", "Percent Effect": -5.481}, {"compound": "Fc1cccc(N2CCc3ncnc(C4CC4)c3CC2)c1", "Percent Effect": 8.314}]}]}
